Sampled rows, rich in hits. Any-hit rate of the full collection: about 3.9%.
HIF-2a block: HIF-2a reporter inhibitors, primary screen, luminescence, 786-0 RCC cells. 786-0 RCC cells HIF-2a reporter, luciferase luminescence, overnight. 360,000 compounds, 0.72% hits. inhibition, % at 18.8 µM;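 active means inhibition of the luminescence signal of 40% or more relative to plate controls, in a single-dose primary screen at 18.75 µM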
HSP90 refold inh: HSP90 inhibitors, primary screen, cell lysate, luminescence; Rabbit reticulocyte lysate, luciferase refolding luminescence, 3 h; 290,000 compounds, 0.91% hits; inhibition, % at 5.6 µM;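 active means inhibition above the screen-wide mean plus 3 SD, computed separately per campaign, cut at about 16% in these data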;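 further: 0% = DMSO wells and 100% = 60 µM geldanamycin wells; inhibitors lower the luminescence because luciferase stays unfolded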
C8 TRAIL sens: viability loss with TRAIL in NB7+C8 cells, primary screen, TRAIL sensitizer project, cell-based, ATPlite luminescence. inhibition (viability loss, TRAIL sensitization), % at 10 µM. 360,000 compounds, 1% hits. AID 624354, 2012;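 active means compounds causing at least 50% loss of cell viability in the single-dose screen, relative to plate controls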
TROY NFkB inh: inhibitors of TROY-driven NF-kB signaling, primary screen, Q293 LMP1-TROYcd cells, NF-kB luciferase, uHTS | 360,000 compounds, 0.98% hits | inhibition, % at 10 µM | Q293 LMP1-TROYcd NF-kB luciferase reporter, 4 h;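 active means compounds whose plate-normalised and pattern-corrected inhibition of the luciferase reporter signal at the single screening dose is 50% or more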
aSyn UTR inh: MLPCN primary screen, SNCA 5' untranslated region; alpha-synuclein 5'UTR reporter, inhibitor activity; inhibition, % (tested at 7.5 µM); 300,000 compounds, 0.82% hits; AID 1813, 2009; in the data active means inhibition above about 60%;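 further: H4 neuroglioblastoma cells stably carrying SNCA 5'UTR luciferase fusion; 0% = DMSO wells and 100% = positive control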
TWEAK Fn14 block: inhibitors of TWEAK-Fn14 signaling, primary screen, luciferase reporter cells, uHTS; TWEAK-stimulated Fn14 reporter cells, luciferase luminescence, 8 h; inhibition, % at 10 µM; 360,000 compounds, 2% hits; AID 1159606, 2016; in the data active means inhibition above about 50%
* hit, by the source's call; . = no result given.

SMILES	HIF-2a block	HSP90 refold inh	C8 TRAIL sens	TROY NFkB inh	aSyn UTR inh	TWEAK Fn14 block
CC(C)NC(=O)C1(C)CCN1C(=O)c1ccccc1 (configuration not stated)	16.4	.	-1.2	-6.6	.	6.2
O=C(Nc1ccc2c(c1)OCO2)c1ccc2c(c1)OCO2	-63.1	6.5	71.5*	-25.2	12.1	42.1
COc1ccc(C)cc1S(=O)(=O)NNc1nc(C)cc(C)n1	5.7	.	-18.1	-10.6	.	10.8
COc1ccc2c(c1)C(=O)C1(CC2)OC1c1cccnc1 (configuration not stated)	-22.8	.	0.1	10.6	.	-5.8
CC(C)(C)n1nnnc1C(c1cc2ccccc2o1)N1CCCCC1 (configuration not stated)	-44.4	.	7.9	-23.9	.	2.1
CN1/C(=C\C(=S)NC(=O)c2cccc(Br)c2)C(C)(C)c2ccccc21	20.0	1.7	23.3	37.4	-13.9	72.4*
CN=c1scc(C)n1/N=C/c1ccc(O)cc1O	-48.7	7.6	67.5*	-23.7	28.8	63.9*
CCOC(=O)[C@]12CCC=C1N(Cc1ccco1)C(=O)[C@H](CC(=O)NCCCN1CCCC1=O)C2	3.8	.	12.9	9.5	.	-3.5
COc1ccc(/C=N/NC(=O)Nc2cccc3nsnc23)cc1OC	-2.8	-1.5	2.8	13.6	28.1	61.9*
CN(C)c1ccc(NC(=S)Nc2ccc3c(c2)c(=O)n(C)n3-c2ccc(C(C)(C)C)cc2)cc1	-37.8	.	-0.2	3.2	.	-9.8
Cc1ccc(NC(=O)Nc2ccnc(-c3cccnc3)n2)cc1	-125.9	-2.2	9.3	-23.3	109.6*	20.7
COC(=S)Nc1cccc(C(F)(F)F)c1	11.8	-3.4	-3.9	-10.0	-13.8	-6.7
Cc1cccc(C)c1NC(=O)C1(C)CSCC(=O)N1CCc1ccccc1 (configuration not stated)	-13.4	.	-0.2	.	.	.
CCOC(=O)Nc1ccc2nc(Sc3ccc(Cl)cc3)sc2c1	-22.0	-1.2	21.8	81.5*	-40.8	9.3
Cc1csc(NC(=O)C2CCCC2)n1	-84.8	5.1	-14.3	.	-22.3	62.2*
CCN(CC)S(=O)(=O)c1cc(NC(=O)C2CCN(c3ncnc4sc(C)c(C)c34)CC2)ccc1Cl	21.1	.	40.1	64.3*	-14.5	96.8*
Fc1ccc(N2CCN(c3ncnc4c3nnn4Cc3ccccc3Cl)CC2)cc1	12.1	0.8	37.2	37.1	4.2	65.2*
Cc1[nH]c2ccccc2c1C(=O)c1cc(Cc2ccccc2)sc1N	4.8	.	-2.3	.	.	.
Cc1cc(C)c(-c2c(O)c3cccc4c3n(c2=O)CCC4)c(C)c1	12.2	5.3	1.9	3.1	14.5	55.6*
COc1ccc(-c2ccc(CN3C(C)C(=O)N(Cc4cn(CCC5OCCO5)nn4)CCS3(=O)=O)cc2)cc1 (configuration not stated)	11.7	.	11.2	16.6	.	5.4
COCC(=O)N1C[C@@H](C)[C@@H](OC)CN(C)C(=O)c2ccc(NC(=O)c3cnccn3)cc2OC[C@H]1C	9.0	.	2.1	.	.	.
C=CCN1C(=O)C2(OCCCO2)c2cccc(C)c21	16.8	4.5	10.8	-1.3	-3.0	-5.4
CC1Cc2ccccc2N1C(=O)CN(C)CC(=O)Nc1ccc(F)cc1 (configuration not stated)	7.0	.	18.8	-5.2	.	-5.5
Cc1cc(Cl)c(S(=O)(=O)N2CCN(c3ccccn3)CC2)cc1OCC(=O)NC1CCCCC1	6.0	2.4	22.2	53.2*	23.6	62.7*
Cc1cccc(-n2ncc3c(NC(C)C)ncnc32)c1	-200.0	-0.7	66.4*	-23.9	-53.1	27.7
SMILES	HIF-2a block	HSP90 refold inh	C8 TRAIL sens	TROY NFkB inh	aSyn UTR inh	TWEAK Fn14 block
COC1=C(Br)C(=O)c2ncccc2C1=O	72.0*	.	5.4	-0.6	.	10.2
Cc1nc(S/C(=C\c2ccc(-c3ccc(C(=O)O)c(Cl)c3)o2)C(=O)O)n[nH]1	22.1	-2.7	-1.0	-13.2	1.9	-6.5
COc1ccc(-n2ncc3c(SCC(=O)N4CCN(c5ccccc5OC)CC4)ncnc32)cc1	-29.6	0.9	6.4	6.1	-74.0	54.9*
O=C(COC(=O)c1ccc(O)cc1O)Nc1ccc2ccccc2c1	-75.5	.	15.1	20.2	.	-35.7
NC(=O)c1ccccc1N/C=C/C(=O)c1cccs1	-150.8	4.1	58.1*	-50.8	-47.8	9.3
COC(=O)c1sc2nc(C)cc(C)c2c1N	-73.5	0.0	0.3	-26.2	-39.0	-0.8
CC1(C(=O)NS(=O)(=O)c2ccccc2)CCN1C(=O)CC1CC1 (configuration not stated)	-6.3	.	2.3	3.7	.	-4.1
CN(C)c1ccc(CNc2ccc3c(c2)ncn3C(C)(C)C)cc1	-61.5	4.2	6.5	86.6*	-61.6	58.4*
CC1=NN(S(=O)(=O)c2ccc(Cl)cc2Cl)C(=O)c2ccccc2O1	13.2	4.0	-0.9	0.5	9.8	68.1*
CC1(C(=O)Nc2ccc3c(c2)OCO3)Cc2c(-c3cccc(C(N)=O)c3)ccnc2O1 (configuration not stated)	12.4	.	-9.9	1.4	.	11.4
CCNc1nc(NC(C)C)nc(N(C#N)C(C)C(=O)N(C)C)n1 (configuration not stated)	8.4	1.8	14.6	11.9	16.8	-4.3
COC(=O)/C=C/C(=O)Nc1cccc(C(F)(F)F)c1	-7.4	3.2	7.6	-5.8	-6.7	51.4*
Cc1cc2nc(NC(=O)C3(C)CCCN(C(C)C)C3)[nH]c2cc1C (configuration not stated)	-14.6	.	3.6	-3.6	.	-24.6
COc1ccc(NC(=O)C(c2ccccc2)n2c(=O)c(-c3ccco3)nc3ccccc32)cc1 (configuration not stated)	-7.8	.	5.1	.	.	.
COc1ccccc1N1CCN(C(=O)CSc2ncccc2-c2nc3ccccc3[nH]2)CC1	-34.8	22.2*	-6.3	-4.6	-68.2	56.1*
COc1ccc(/C=N/OCC(=O)Nc2cc(C)on2)cc1OC	14.2	-2.2	-2.6	-13.8	-1.0	-2.7
C[C@H]1CN([C@@H](C)CO)C(=O)CCCn2nncc2CO[C@H]1CN(C)S(=O)(=O)c1cccs1	2.7	.	-5.2	-4.6	.	7.0
CC(=O)NC(c1cccc(F)c1)c1nc(-c2cnc3ccccc3c2)cs1 (configuration not stated)	-129.7	.	-5.4	-9.2	.	8.1
CC(=O)OC1C=CCC2C(=O)c3cccc(O)c3C(O)C12 (configuration not stated)	0.6	.	4.2	-12.8	.	-24.2
O=[N+]([O-])c1ccc(Cl)cc1Sc1nc2ccccc2o1	4.3	-2.6	-10.3	-6.8	68.6*	14.8
CCCOC(=O)c1ccc(NC(=O)/C=C/c2cccs2)cc1	-165.2	-5.7	-4.2	56.0*	-209.0	31.8
